Reference: PubChem BioAssay AID463173 (ICCB-Longwood Screening Facility, Harvard Medical School, 2010)
The whole screen tested about 52,000 compounds, of which about 4,300 (8.3%) were called active. No stated cut-off is given here; in the data, active means survival mostly below about 52% (no sharp cut-off); inactive means mostly above about 56%. This excerpt belongs to a sample that is enriched for actives.

Test system: DeltatarO mutant
Assay: S. aureus survival, RN4220 and DeltatarO strains – OD600, teichoic acid synthesis inhibitors, primary screen (AID 463173)
Details: S. aureus RN4220 wild type/DeltatarO growth, OD600, 18 h, hits give low values, screened at 18.75 µg/mL (by protocol)

Question: `COc1cccc(OCCn2c(-c3ccc(Cl)cc3)nc3ccccc3c2=O)c1` was tested. Which survival did it give?
Answer: 51% (inactive)

Question: With `CCOc1ccc(-c2nonc2NC(=O)c2oc3c(C)c(C)ccc3c2C)cc1OCC` as the compound, how does the survival read?
Answer: 34% (active)

Question: `CCN(c1ccc(C)cc1)S(=O)(=O)c1nnc(NC(=O)c2cccs2)s1` was tested. Which survival did it give?
Answer: 14% (active)

Question: With `CCc1ccc(NC(=O)Cn2c(=O)n(-c3cc(C)cc(C)c3)c(=O)c3oc4ccccc4c32)cc1` as the compound, how does the survival read?
Answer: 73% (inactive)

Question: `CCCCNC(=O)c1cc2n(n1)CCCN(Cc1ccc(C)cc1)C2=O` was tested. Which survival did it give?
Answer: 32% (active)

Question: `Cc1cccc(NC(=O)CSc2nc3ccccc3nc2N2CCCCC2)c1C` was tested. Which survival did it give?
Answer: 75% (inactive)

Question: `Cc1cc(=O)n(Cc2ccc(F)cc2Cl)c2c1c(C)nn2-c1ccccc1` was tested. Which survival did it give?
Answer: 96% (inactive)

Question: For `COc1ccc(N2C(=O)C(CC(=O)Nc3ccccc3)N(CCC3=CCCCC3)C2=O)cc1` (centres undefined), which survival is on record?
Answer: 72% (inactive)

Question: For `CCCn1c(=O)c2sccc2n2c(CCCC(=O)Nc3ccc(C)c(F)c3)nnc12`, which survival is on record?
Answer: 88% (inactive)

Question: With `CC(C)S(=O)(=O)c1oc(-c2cccs2)nc1S(=O)(=O)c1ccc(F)cc1` as the compound, how does the survival read?
Answer: 9% (active)

Question: With `CCc1nc2nc(C)cc(Nc3ccc(Br)cc3F)n2n1` as the compound, how does the survival read?
Answer: 128% (inactive)

Question: `COc1ccc(CNc2ccc(-c3ccc(OC)cc3)nn2)cc1` was tested. Which survival did it give?
Answer: 80% (inactive)

Question: `COc1ccc(-n2ccnc(NCc3ccc(Cl)cc3)c2=O)cc1` was tested. Which survival did it give?
Answer: 8% (active)

Question: With `Cc1nc2ccc(S(=O)(=O)CCC(=O)Nc3ccc(C)c(C)c3)cc2s1` as the compound, how does the survival read?
Answer: 107% (inactive)

Question: Which survival does the source give for `CCc1ccc(S(=O)(=O)c2nnn3c2nc(NCc2ccccc2)c2cc(Cl)ccc23)cc1` here?
Answer: 86% (inactive)

Question: For `COC(=O)c1ccc(C(=O)OC)c(NC(=O)c2cnn3c(C(F)F)cc(-c4ccc(C)cc4)nc23)c1`, which survival is on record?
Answer: 60% (inactive)

Question: How did the survival turn out when `Cc1ccc(-c2nsc(NC(=O)c3oc4cc(C)c(Cl)cc4c3C)n2)cc1` was run?
Answer: 74% (inactive)

Question: With `CC(=O)N1c2ccccc2Sc2ccccc21` as the compound, how does the survival read?
Answer: 102% (inactive)

Question: How did the survival turn out when `CCn1cc(S(=O)(=O)c2cccc(C)c2)c(=O)c2cc(F)c(N3CCCCC3C)cc21` (centres undefined) was run?
Answer: 83% (inactive)

Question: Which survival does the source give for `Cc1cc(C)cc(-n2c(SCC(=O)N3CCCCC3)nc3c([nH]c4ccccc43)c2=O)c1` here?
Answer: 88% (inactive)

Question: `Cc1cc(NS(=O)(=O)c2ccc(NC(=O)COc3ccccc3Br)cc2)no1` was tested. Which survival did it give?
Answer: 67% (inactive)

Question: How did the survival turn out when `O=C(O)c1ccc(CN2CCCCC2)cc1` was run?
Answer: 79% (inactive)

Question: Which survival does the source give for `Cc1cccc(CN2C(=O)c3ccccc3S(=O)(=O)c3ccc(C(=O)N4CCN(c5cc(C)ccc5C)CC4)cc32)c1` here?
Answer: 74% (inactive)

Question: How did the survival turn out when `Cc1ccc2oc(C(=O)Nc3cccc(Cl)c3)cc(=O)c2c1` was run?
Answer: 92% (inactive)

Question: Which survival does the source give for `CC1(C)Oc2ccc3ccc(=O)oc3c2-c2cn[nH]c21` here?
Answer: 69% (inactive)

Question: For `Cc1ccc(-c2nc3cc(Cl)ccc3o2)cc1NC(=O)COc1ccc(F)cc1`, which survival is on record?
Answer: 53% (inactive)

Question: For `N#Cc1c(N)sc2c1CCCC2`, which survival is on record?
Answer: 103% (inactive)

Question: With `Cc1ccc(CCNc2nc3ccccc3c3nc(-c4ccccc4)nn23)cc1` as the compound, how does the survival read?
Answer: 44% (active)

Question: Which survival does the source give for `Cc1ccc(NC(=O)c2ccc(NC(=O)CCS(=O)(=O)c3cccs3)cc2)cc1F` here?
Answer: 81% (inactive)

Question: Which survival does the source give for `CCc1ccc(NC(=O)Cn2c(-c3cncs3)nc3ccccc32)cc1` here?
Answer: 59% (inactive)

Question: Which survival does the source give for `Cc1ccc(C(=O)Nc2nnc(S(=O)(=O)N3CCOCC3)s2)cc1` here?
Answer: 68% (inactive)

Question: With `Cc1ccc(NCc2cccn2-c2nnc(N3CCC(C(=O)NCCc4ccccc4)CC3)s2)cc1` as the compound, how does the survival read?
Answer: 68% (inactive)

Question: How did the survival turn out when `Cc1ccc(Cl)cc1N1CCN(CCNC(=O)Nc2ccccc2Cl)CC1` was run?
Answer: 77% (inactive)

Question: Which survival does the source give for `COc1ccc(-n2ccnc(NCc3ccccc3Cl)c2=O)cc1OC` here?
Answer: 81% (inactive)

Question: How did the survival turn out when `O=C(NCc1ccccc1)C(=O)NCC(c1cccs1)S(=O)(=O)c1ccccc1` (centres undefined) was run?
Answer: 52% (active)

Question: For `CC1CCN(c2oc(-c3ccc(COc4ccccc4)o3)nc2C#N)CC1`, which survival is on record?
Answer: 51% (inactive)

Question: `Cc1cc(NC(=O)c2cc(-c3ccc(Cl)c(Cl)c3)on2)n(-c2ccccc2)n1` was tested. Which survival did it give?
Answer: 63% (inactive)

Question: For `Cc1cc(OC(C)C(=O)N2CCN(CCc3ccccn3)CC2)ccc1Cl` (centres undefined), which survival is on record?
Answer: 68% (inactive)

Question: Which survival does the source give for `Cc1ccc(CN2CCCn3nc(C(=O)NCCc4ccc(Cl)cc4)cc3C2=O)cc1` here?
Answer: 71% (inactive)

Question: For `CC(=O)c1cccc(NC(=O)CCc2c(C)nc3c(-c4ccc(F)cc4)c(C)nn3c2C)c1`, which survival is on record?
Answer: 76% (inactive)

Question: For `CCc1nn(CC(=O)NCCN(CC(C)C)CC(C)C)c(=O)c2cc3sc(C)cc3n12`, which survival is on record?
Answer: 68% (inactive)

Question: Which survival does the source give for `COc1ccccc1CC(=O)Nc1ccc2nc(Nc3cccc(Cl)c3)cc(C)c2c1` here?
Answer: 144% (inactive)

Question: With `CCOC(=O)c1c(C)[nH]c(CCC(=O)NCCCN2CCN(c3ccccc3F)CC2)c1C` as the compound, how does the survival read?
Answer: 83% (inactive)

Question: `COc1cccc2sc(N3CCN(C(=O)CCS(=O)(=O)c4ccc(F)cc4)CC3)nc12` was tested. Which survival did it give?
Answer: 66% (inactive)

Question: `COc1ccc(CC(=O)N2CC(=O)Nc3ccc(Br)cc3C2c2ccc(F)cc2)cc1` (centres undefined) was tested. Which survival did it give?
Answer: 30% (active)

Question: With `Cc1ccc(F)cc1NC(=O)CCSc1nc(-c2ccco2)cc(C(F)(F)F)n1` as the compound, how does the survival read?
Answer: 48% (inactive)

Question: `Cc1cccc(NC(=O)c2ccc(F)c(S(=O)(=O)N3CCC4(CC3)OCCO4)c2)c1` was tested. Which survival did it give?
Answer: 72% (inactive)

Question: `CCCC(=O)NCCc1nc2ccccc2n1Cc1c(F)cccc1Cl` was tested. Which survival did it give?
Answer: 69% (inactive)

Question: Which survival does the source give for `CCCCCn1c(=O)[nH]c2cc(C(=O)N3CCN(c4cccc(OC)c4)CC3)ccc2c1=O` here?
Answer: 55% (active)

Question: Which survival does the source give for `COc1ccc(CC(=O)Nc2ccc(-c3nc4ccccc4s3)c(C)c2)cc1` here?
Answer: 69% (inactive)

Question: How did the survival turn out when `O=C(Nc1ccc(Cl)c(C(F)(F)F)c1)c1ccc2c(c1)CCN2S(=O)(=O)c1ccccc1` was run?
Answer: 43% (active)

Question: For `COc1ccc(C)cc1NC(=O)CSc1ncc2c(n1)-c1ccc(Cl)cc1N(Cc1ccccc1)S2(=O)=O`, which survival is on record?
Answer: 78% (inactive)

Question: With `COc1ccc(CNC(=O)Cn2nc3c(cc2=O)CCCC3)cc1` as the compound, how does the survival read?
Answer: 46% (active)

Question: How did the survival turn out when `Cc1ccccc1N(C)S(=O)(=O)c1nnc(NC(=O)C(C)C)s1` was run?
Answer: 69% (inactive)

Question: With `CC(=O)Nc1ccc(Nc2ncnc3sc4c(c23)CCCC4)cc1` as the compound, how does the survival read?
Answer: 76% (inactive)

Question: How did the survival turn out when `COc1ccc(NC(=O)Nc2nnc(N(C)C3CCCCC3)s2)c(OC)c1` was run?
Answer: 70% (inactive)

Question: How did the survival turn out when `Cn1nnc2c(NCc3ccc(Cl)cc3)ncnc21` was run?
Answer: 81% (inactive)

Question: With `CNc1nc2ccccc2o1` as the compound, how does the survival read?
Answer: 89% (inactive)

Question: How did the survival turn out when `Cc1ncc(CO)c2c1Oc1nc(-c3ccc(F)cc3)nc(SCC(=O)N3CCCCC3)c1C2` was run?
Answer: 52% (inactive)
